This passage reports Potency results from PubChem BioAssay (Tox21).

Inconclusive results are not listed. Active and inactive are the calls of the source. Unless noted, calls follow the shape of the full dose curve.

Assay [1] can be described thus: Nuclear factor erythroid 2-related factor 2/antioxidant responsive element (Nrf2/ARE) small molecule agonists: qHTS cell viability counter screen in human keratinocytes (AID 1919968; active = well fitted curve in the direction sought with a large enough effect in the repeat runs; an effect the other way counts as inactive or inconclusive; also: nearly all actives have a fitted effect of over 55% in size). The gist of the method:
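Cells of the KeratinoSens line were plated at 1,500 per well and left for 5 h before compound transfer from DMSO stocks. After a 23 h incubation (37 C, 5% CO2), CellTiter-Fluor was added. Signal was taken as fluorescence intensity 1 h later.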

A short description of assay [2]: Nuclear factor erythroid 2-related factor 2/antioxidant responsive element (Nrf2/ARE) small molecule agonists: luciferase reporter gene qHTS assay in human keratinocytes (AID 1919969). Also: nearly all actives have a fitted effect of over 35% in size. In general terms: A reporter such as luciferase makes a cellular process visible.
The target of assay [3] is Gonadotropin-releasing hormone receptor (Homo sapiens) (UniProt P30968). Kind of assay: Human gonadotropin-releasing hormone receptor (GnRHR) small molecule agonists, calcium flux assay in GnRHR-HEK293 cells (AID 1920063). Also: nearly all actives have a fitted effect of over 35% in size. The gist of the method: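 Compounds dissolved in DMSO are pin-transferred onto dye-loaded GnRHR-HEK293 cells, which were seeded 18 h before at 37 C/5% CO2. Calcium signal is read as fluorescence intensity at 1 s intervals for 3 min.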

Assay [4] addresses KiSS-1 receptor (Homo sapiens) (UniProt Q969F8). In words: Human kisspeptin (KISS1R) small molecule agonists, calcium flux assay in KISS1R-HEK293 cells (AID 1920064; active = well fitted curve in the direction sought with a large enough effect in the repeat runs; an effect the other way counts as inactive or inconclusive). The method in brief:
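Cell line: HEK293, stable human KISS1R. Dye loading 1 h at 37 C after 18 h culture. Read: kinetic fluorescence, 480/540 nm, 3 min at 1 s intervals.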
A general note: Calcium assays in cells follow changes in intracellular calcium, usually with a dye or a luminescent sensor.

The nature of assay [5]: G protein-coupled receptor (GPCR) small molecule agonists, calcium flux assay: HEK293 wild type cell line counter screen (AID 1920065). The gist of the method:
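Tox21 10K compounds, 15 concentrations each in triplicate, pin-transferred in DMSO onto dye-loaded cells; kinetic read at 480/540 nm for 3 min, 1 s intervals.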

A short description of assay [6]: p53 small molecule agonists, cell-based qHTS assay with human liver microsomes (AID 1963577).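 Also: p53 response element beta-lactamase reporter cells with liver microsomes plus NADPH.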 The gist of the method: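 p53RE-bla cells; 5 h settle, 37 C/5% CO2; cpd + HLM 0.5 mg/mL + NADPH 0.5 mg/mL (final); 16 h 37 C; LiveBLAzer 2 h RT dark; fluorescence readout.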
(In general: qHTS replaces the single test concentration by a dilution series.)

A short description of assay [7]: p53 small molecule agonists, cell-based qHTS assay with rat liver microsomes (AID 1963578). The method in brief: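 Rat liver microsome activation: microsomes 0.5 mg/mL, NADPH 0.5 mg/mL final; p53RE-bla cells, 16 h 37 C; LiveBLAzer readout, 2 h RT dark.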
A short description of assay [8]: p53 small molecule agonists, cell-based qHTS assay with human liver microsomes: qHTS cell viability counter screen (AID 1963579). Also: nearly all actives have a fitted effect of over 45% in size. The method in brief:
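Luminescent CellTiter-Glo read-out, 30 min at room temperature, gauged cytotoxicity in p53RE-bla cells exposed 16 h at 37 C to DMSO-dissolved compounds with metabolic activation by human liver microsomes and NADPH, each 0.5 mg/mL final.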

Assay [9] is described as follows: p53 small molecule agonists, cell-based qHTS assay with rat liver microsomes: qHTS cell viability counter screen (AID 1963580). Also: nearly all actives have a fitted effect of over 45% in size. The gist of the method:
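Counter screen for cytotoxicity under metabolic activation: rat liver microsomes and NADPH, 0.5 mg/mL final each, added with compounds to p53RE-bla HCT-116 cells; 16 h at 37 C, then ATP luminescence read.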

Assay [10] is described as follows: p53 small molecule agonists, cell-based qHTS assay: qHTS cell viability counter screen (AID 1963581). Also: nearly all actives have a fitted effect of over 45% in size. The method in brief:
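ATP content measured by luminescence in HCT-116 p53RE-bla cells treated 16 h at 37 C, same wells as the reporter screen.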

Assay [11] is described as follows: p53 small molecule agonists, cell-based qHTS assay (AID 1963582; active = well fitted activation curve with a large enough effect in the signal ratio in the repeat runs, not every such curve was filed as active; the % refers to the signal ratio; also: potency is read from the fitted curve at half-maximal effect). The gist of the method:
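16 h compound exposure (37 C) of p53 response element–bla cells, preceded by 5 h recovery at 37 C/5% CO2; read-out via LiveBLAzer B/G FRET substrate, 2 h RT, fluorescence intensity.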

The nature of assay [12]: cAMP Responsive Elements (CRE) small molecule agonists, cell-based qHTS assay (AID 1963590). The gist of the method:
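HEK 293T cells stably bearing CRE-bla were plated at 2,000 cells per well and rested 18 h. Compounds, positive controls or DMSO were added for 3 h at 37 C. LiveBLAzer B/G substrate was then loaded for 2 h at room temperature.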

Assay [13] can be described thus: cAMP Responsive Elements (CRE) small molecule antagonists, cell-based qHTS assay (AID 1963591; active = well fitted inhibition curve with a large enough effect in the signal ratio in the repeat runs, not every such curve was filed as active; the % refers to the signal ratio). The method in brief:
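First, CRE-bla HEK293T cells settled 18 h at 37 C. Next, compound and 0.25 uM final NKH477 were applied for 3 h. Last, LiveBLAzer B/G substrate was loaded for 2 h at room temperature.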

For assay [14], the target named is Beta-2 adrenergic receptor (Homo sapiens) (UniProt P07550). Kind of assay: Adrenergic beta2 receptor (ADRB2) small molecule antagonists, cell-based qHTS assay (AID 1963592). Also: series mostly up to about 92 µM; nearly all actives have a fitted effect of over 50% in size. The gist of the method: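 Assay format: CHO-ADRB2 cells, 18-20hr seeding at 37C/5% CO2, then compound plus 1nM isoproterenol agonist mix for 0.5hr RT. Homogeneous time-resolved fluorescence cAMP detection after 1hr, expressed as 665/615 nm ratio.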

The target in assay [15] is D(2) dopamine receptor (Homo sapiens) (UniProt P14416). In words: Dopamine D2 receptor (DRD2) small molecule agonists, cell-based qHTS assay (AID 1963594). Also: nearly all actives have a fitted effect of over 35% in size. The gist of the method: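 HEK293 cells stably expressing DRD2 were cultured 24 h at 37 C, then given Ro20-1724 (0.1 mM final) and compounds for 10 min at room temperature. NKH477 (200nM) was then added for 30 min. cAMP was read by HTRF.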

Assay [16] has the same target. Kind of assay: Dopamine D2 receptor (DRD2) small molecule antagonists, cell-based qHTS assay (AID 1963595; active = well fitted inhibition curve with a large enough effect in the signal ratio in the repeat runs, with a control signal flat; the % refers to the signal ratio). The method in brief:
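HEK293 cells stably expressing DRD2 were preincubated with 0.1 mM Ro20-1724, then with compound for 10 min at room temperature. Cells were stimulated with 200 nM NKH477 plus 12 nM quinpirole for 30 min, and cAMP was read by HTRF.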

In assay [17] the target is 5-hydroxytryptamine receptor 2A (Homo sapiens) (UniProt P28223). Kind of assay: 5-hydroxytryptamine receptor 2A (HTR2A) small molecule antagonists, cell-based qHTS assay (AID 1963586). Also: nearly all actives have a fitted effect of over 45% in size. The method in brief: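 CHO cells stably expressing human HTR2A were plated for 18 h at 37 C, then loaded with calcium dye for 1 h. Compounds were preincubated 5 min at room temperature before DOI (4 nM solution) was added. Kinetic fluorescence was read for 3 min.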

Assay [18] has the same target. In words: 5-hydroxytryptamine receptor 2A (HTR2A) small molecule agonists, cell-based qHTS assay (AID 1963587). Also: nearly all actives have a fitted effect of over 30% in size. The method in brief: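 HTR2A-CHO cells, plated 18 h at 37 C/5% CO2, dye-loaded 1 h at 37 C; compounds in DMSO added by pin tool (agonist mode). Intracellular calcium flux read as kinetic fluorescence on FDSS over 2 min at 1 s intervals.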
The target in assay [19] is Muscarinic acetylcholine receptor M1 (Homo sapiens) (UniProt P11229). Kind of assay: Cholinergic receptor muscarinic 1 (CHRM1) small molecule antagonists, cell-based qHTS assay (AID 1963588). Also: nearly all actives have a fitted effect of over 40% in size. The gist of the method:
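Compounds were tested at 15 concentrations in three independent runs. Dye-loaded CHRM1-CHO cells were exposed 5 min at room temperature before stimulation by acetylcholine added at 50nM. Intracellular calcium was read kinetically on FDSS for 3 min.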

The target is the same in assay [20]. In words: Cholinergic receptor muscarinic 1 (CHRM1) small molecule agonists, cell-based qHTS assay (AID 1963589). Also: nearly all actives have a fitted effect of over 35% in size. The method in brief: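 Homogeneous fluorescence calcium flux, agonist mode. Human M1-expressing CHO cells; compound dosed at 15 concentrations, three independent runs; signal sampled every 1 sec.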

Chain of D(2) dopamine receptor (Homo sapiens) (P14416 whole entry, looked up): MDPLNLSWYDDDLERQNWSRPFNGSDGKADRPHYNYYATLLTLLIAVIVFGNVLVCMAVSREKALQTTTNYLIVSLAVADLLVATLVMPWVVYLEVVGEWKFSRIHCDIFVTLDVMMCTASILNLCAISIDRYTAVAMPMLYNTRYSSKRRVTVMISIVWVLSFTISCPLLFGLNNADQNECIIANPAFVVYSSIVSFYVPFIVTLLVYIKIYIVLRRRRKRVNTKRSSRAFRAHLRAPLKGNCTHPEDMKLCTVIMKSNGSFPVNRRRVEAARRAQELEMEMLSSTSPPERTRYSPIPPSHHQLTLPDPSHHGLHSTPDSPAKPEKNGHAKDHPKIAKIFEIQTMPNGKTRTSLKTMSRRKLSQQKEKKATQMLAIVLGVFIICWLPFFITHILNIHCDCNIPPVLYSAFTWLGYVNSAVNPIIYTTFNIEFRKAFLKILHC
Chain of Beta-2 adrenergic receptor (Homo sapiens) (P07550 whole entry, looked up): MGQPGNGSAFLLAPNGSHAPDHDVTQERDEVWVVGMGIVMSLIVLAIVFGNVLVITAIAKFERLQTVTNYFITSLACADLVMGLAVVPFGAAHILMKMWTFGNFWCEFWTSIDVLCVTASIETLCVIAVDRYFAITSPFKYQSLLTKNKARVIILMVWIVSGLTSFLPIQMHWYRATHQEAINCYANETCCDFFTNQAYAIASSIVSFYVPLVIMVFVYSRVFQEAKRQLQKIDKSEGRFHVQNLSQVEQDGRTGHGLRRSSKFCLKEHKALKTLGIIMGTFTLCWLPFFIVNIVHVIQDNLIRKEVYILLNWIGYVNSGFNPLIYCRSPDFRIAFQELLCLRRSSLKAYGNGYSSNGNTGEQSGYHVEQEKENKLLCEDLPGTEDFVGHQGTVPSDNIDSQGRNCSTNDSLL
Chain of Muscarinic acetylcholine receptor M1 (Homo sapiens) (P11229 whole entry, looked up): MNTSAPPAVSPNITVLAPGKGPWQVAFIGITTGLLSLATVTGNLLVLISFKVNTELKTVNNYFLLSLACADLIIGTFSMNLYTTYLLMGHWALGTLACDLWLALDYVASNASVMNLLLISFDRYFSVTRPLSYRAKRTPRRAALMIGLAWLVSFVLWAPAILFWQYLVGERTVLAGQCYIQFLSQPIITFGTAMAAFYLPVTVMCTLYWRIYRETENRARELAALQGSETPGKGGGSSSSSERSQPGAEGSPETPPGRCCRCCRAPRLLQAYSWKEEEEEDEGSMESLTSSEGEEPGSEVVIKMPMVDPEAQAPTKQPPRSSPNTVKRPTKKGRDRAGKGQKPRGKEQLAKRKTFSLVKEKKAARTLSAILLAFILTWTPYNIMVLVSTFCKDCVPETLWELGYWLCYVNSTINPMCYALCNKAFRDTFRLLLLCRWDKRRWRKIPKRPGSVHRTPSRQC
Chain of 5-hydroxytryptamine receptor 2A (Homo sapiens) (P28223 whole entry, looked up): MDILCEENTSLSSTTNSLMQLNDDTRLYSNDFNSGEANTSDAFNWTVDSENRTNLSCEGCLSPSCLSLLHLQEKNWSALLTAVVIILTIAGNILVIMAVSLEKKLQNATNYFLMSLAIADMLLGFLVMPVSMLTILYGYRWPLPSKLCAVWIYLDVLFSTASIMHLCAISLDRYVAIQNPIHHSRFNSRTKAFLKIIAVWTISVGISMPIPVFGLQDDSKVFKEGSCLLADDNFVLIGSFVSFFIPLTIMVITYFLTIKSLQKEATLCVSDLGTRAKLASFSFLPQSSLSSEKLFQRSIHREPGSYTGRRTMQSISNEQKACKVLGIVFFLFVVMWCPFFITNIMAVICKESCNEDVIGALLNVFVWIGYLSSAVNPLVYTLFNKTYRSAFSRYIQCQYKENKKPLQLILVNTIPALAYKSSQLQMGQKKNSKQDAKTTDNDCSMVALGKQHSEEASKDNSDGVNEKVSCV
Chain of KiSS-1 receptor (Homo sapiens) (Q969F8 whole entry, looked up): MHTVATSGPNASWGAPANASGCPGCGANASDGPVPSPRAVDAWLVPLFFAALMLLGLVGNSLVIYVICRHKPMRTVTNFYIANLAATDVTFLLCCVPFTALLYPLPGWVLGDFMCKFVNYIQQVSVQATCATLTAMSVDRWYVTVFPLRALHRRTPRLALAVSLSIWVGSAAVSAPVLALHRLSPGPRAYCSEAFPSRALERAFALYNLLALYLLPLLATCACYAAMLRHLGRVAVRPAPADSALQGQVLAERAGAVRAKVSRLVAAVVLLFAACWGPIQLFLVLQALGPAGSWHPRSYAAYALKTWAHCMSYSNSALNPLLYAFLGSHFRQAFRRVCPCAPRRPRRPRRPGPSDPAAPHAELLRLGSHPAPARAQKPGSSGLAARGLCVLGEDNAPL
Chain of Gonadotropin-releasing hormone receptor (Homo sapiens) (P30968 whole entry, looked up): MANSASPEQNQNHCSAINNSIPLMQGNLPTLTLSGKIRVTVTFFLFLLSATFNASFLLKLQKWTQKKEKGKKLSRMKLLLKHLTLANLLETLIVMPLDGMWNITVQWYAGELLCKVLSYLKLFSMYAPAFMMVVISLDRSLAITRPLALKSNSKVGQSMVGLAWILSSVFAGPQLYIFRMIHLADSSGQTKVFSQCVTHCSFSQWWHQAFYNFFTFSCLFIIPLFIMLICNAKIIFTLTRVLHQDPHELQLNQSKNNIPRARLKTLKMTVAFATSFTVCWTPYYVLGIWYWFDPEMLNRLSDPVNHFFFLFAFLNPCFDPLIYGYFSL

For the molecule `O=C(O)CC(O)(CC(=O)O)C(=O)O`, the Potency entry in [1], in assay [2], in assay [3], in assay [4], in [5] and in assay [6] was “inactive” each time. For the same molecule, the Potency entry in assay [7], in assay [8], in assay [9], in [10], in assay [11] and in assay [12] was “inactive” throughout. For the same molecule, the Potency entry in [13], in assay [14], in [15] and in assay [16] was “inactive” in each case.

`Cc1ccccc1O`: the Potency result in assay [1], in [2], in assay [3], in [4], in assay [5] and in [6] was “inactive” in each case. The Potency result in assay [7], in assay [8], in assay [9], in assay [10], in assay [17] and in [18] was “inactive” each time. The Potency entry in [19], in [20], in assay [12], in [13], in assay [14] and in assay [15] was “inactive” in each case. Moreover, the Potency entry in [16] is “inactive”.

Take `CCCCCCCCSC(=O)Oc1cc(Cl)nnc1-c1ccccc1`: the Potency entry in assay [1], in [2], in assay [3], in assay [4], in assay [5] and in [6] was “inactive” in each case. Also, the Potency result in assay [7], in [8], in assay [9], in assay [10], in [17] and in assay [18] was “inactive” in each case. Also, the Potency entry in assay [19], in [20], in [12], in [13], in [14] and in assay [15] was “inactive” in each case. Moreover, in [16], the Potency result was “inactive”.

As to `CCN(CC)N=O`, the Potency result in [1], in assay [2], in assay [3], in assay [4], in assay [5] and in [6] was “inactive” in each case. For the same molecule, the Potency result in assay [7], in assay [8], in assay [9], in assay [10], in [11] and in [12] was “inactive” each time. In addition, the Potency result in assay [13], in [14], in assay [15] and in [16] was “inactive” throughout.

`[N-]=[N+]=CC(=O)OC[C@H](N)C(=O)O`: the Potency result in assay [1], in assay [2], in [3], in [4], in [5] and in assay [6] was “inactive” in each case. Besides, the Potency result in assay [7], in assay [8], in assay [9], in assay [10], in assay [11] and in [12] was “inactive” in each case. In addition, the Potency entry in assay [13], in [14], in [15] and in assay [16] was “inactive” in each case.

Consider `CCOC(=O)C1(c2ccccc2)CCN(CCC(C#N)(c2ccccc2)c2ccccc2)CC1`, for which the Potency result in assay [1], in [2], in assay [3], in assay [4], in [5] and in assay [6] was “inactive” throughout. Moreover, the Potency entry in assay [7], in [8], in assay [9], in [10], in assay [18] and in assay [20] was “inactive” throughout. In addition, the Potency result in assay [12], in [13], in assay [14] and in [16] was “inactive” in each case. Moreover, in assay [11], the Potency was 7.93 µM (active).

Regarding `CC(C)c1cccc(C(C)C)c1O`, the Potency result in assay [1], in [2], in assay [3], in assay [4], in assay [5] and in assay [6] was “inactive” each time. Moreover, the Potency entry in assay [7], in assay [8], in [9], in assay [10], in [11] and in assay [12] was “inactive” each time. Besides, the Potency result in assay [15] and in [16] was “inactive” each time.
